TDP1 block – qHTS Assay for Inhibitors of Tyrosyl-DNA Phosphodiesterase (TDP1). Tyrosyl-DNA phosphodiesterase 1 (Homo sapiens), Q9NUW8. recombinant TDP1, AlphaScreen DNA substrate cleavage. Potency, µM (series often up to 130 µM), hits mostly inhibitors. hit rate 0.28% among 350,000. AID 485290, 2010; note: nearly all actives have a fitted effect of over 40% in size
Target sequence (Q9NUW8 whole entry, looked up): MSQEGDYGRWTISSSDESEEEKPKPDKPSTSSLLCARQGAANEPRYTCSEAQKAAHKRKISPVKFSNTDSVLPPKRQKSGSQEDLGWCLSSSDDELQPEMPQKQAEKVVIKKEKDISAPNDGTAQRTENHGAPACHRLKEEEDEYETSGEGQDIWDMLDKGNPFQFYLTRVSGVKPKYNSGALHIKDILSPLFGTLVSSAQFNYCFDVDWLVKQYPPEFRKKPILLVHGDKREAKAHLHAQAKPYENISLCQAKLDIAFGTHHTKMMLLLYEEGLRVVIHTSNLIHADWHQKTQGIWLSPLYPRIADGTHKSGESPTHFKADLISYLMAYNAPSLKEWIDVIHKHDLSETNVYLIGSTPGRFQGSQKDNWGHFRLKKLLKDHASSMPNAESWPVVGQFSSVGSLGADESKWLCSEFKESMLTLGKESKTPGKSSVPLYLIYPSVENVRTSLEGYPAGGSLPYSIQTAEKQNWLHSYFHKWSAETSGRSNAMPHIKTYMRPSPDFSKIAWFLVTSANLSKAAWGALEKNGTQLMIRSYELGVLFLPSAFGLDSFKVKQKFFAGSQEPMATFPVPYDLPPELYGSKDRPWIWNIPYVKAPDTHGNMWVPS
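Tdp1 1 nM final; 15 min RT w/ cpd; substrate 15 nM, 5 min; beads 10 ug/ml, 10 min; AlphaScreen read. Neg ctrl: no enzyme.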
DT40 TDP1 CPT – qHTS for Inhibitors of human tyrosyl-DNA phosphodiesterase 1 (TDP1): qHTS in cells in presence of CPT. AID 686979, 2013. hit rate 12% among 420,000. chicken DT40 Tdp1-/-;hTDP1 cells + 20 nM CPT, ATP luminescence, 48 h. Potency, µM (titrated, usually from 46.2 µM), hits mostly inhibitors; note: nearly all actives have a fitted effect of over 55% in size
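Chicken DT40 Tdp1-/- cells complemented with human TDP1, 400 cells/well, exposed to compounds plus 20 nM camptothecin for at least 48 h at 37 C; viability read as ATP content by CellTiter-Glo luminescence.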
ClpP mod – qHTS Assay for Activators of ClpP; ATP-dependent Clp protease proteolytic subunit (Bacillus subtilis (strain 168)), P80244; purified B. subtilis ClpP, FRET peptide cleavage, 20 min; hit rate 1.9% among 340,000; Potency, µM (top dose mostly 57.5 µM); active = well fitted falling curve with a large enough effect; inconclusive = small, poorly fitted or top-dose-only effect; inactive = no such curve, though single readings can be large or run the other way; note: the source files actives as falling curves though it sought activators and does not explain the sign; nearly all actives have a fitted effect of over 65% in size
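Buffer: 100 mM Tris/HCl pH8, 100 mM KCl, 0.05% low protease BSA, 2.5% glycerol, 0.01% Tween-20. ClpP 10 microg/mL final; 20 min RT; delta FRET normalized to ADEP and DMSO controls.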
DT40 TDP1 no CPT – qHTS for Inhibitors of human tyrosyl-DNA phosphodiesterase 1 (TDP1): qHTS in cells in absence of CPT; DT40 Tdp1-/- hTDP1 cells, no CPT, ATP luminescence, 48 h; Potency, µM (top dose mostly 46.2 µM), actives largely listed as inhibitors; hit rate 15% among 420,000; AID 686978, 2013; note: nearly all actives have a fitted effect of over 55% in size
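DT40 Tdp1-/-;hTDP1 cells, no CPT (DMSO vehicle only), 400 cells/well; compounds pin-transferred; ≥48 hr, 37 °C; CellTiter-Glo 30 min RT dark, luminescence read.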
Numbers stand for hits; n = inactive; u = inconclusive; x = no result shown; [ ] = remark or other dose. An excerpt weighted towards active compounds, which were near 17% of everything screened. Unless noted, calls come from the whole dose curve; as a rule, active = well fitted curve in the direction sought with a large enough effect; inconclusive = small, poorly fitted or top-dose-only effect, or another doubt; inactive = no such curve, though single readings can be large; an effect the other way counts as inactive or inconclusive.

SMILES	TDP1 block	DT40 TDP1 CPT	ClpP mod	DT40 TDP1 no CPT
O=C(CN1C(=O)COc2ccc(S(=O)(=O)N3CCCCCC3)cc21)Nc1cccc(Cl)c1	n	u	n	21µM
Cc1ccc(C(=O)N2CCc3ccccc32)cc1[N+](=O)[O-]	x	n	x	n
NC(=O)C1C(=O)c2ccccc2C1(C[N+](=O)[O-])c1ccccc1 (centres undefined)	x	u	x	n
CCN(CC)CCOC(=O)c1ccc(N/C=C(/C#N)c2nc(-c3ccc4c(c3)OCO4)cs2)cc1	x	3.7µM	x	5.2µM
COc1cc(C(=O)NNC(=S)NC(=O)c2ccccc2C)cc(OC)c1OC	n	16µM	n	u
Cc1ccccc1Nc1c(-c2c(F)cccc2Cl)nc2ccc(Br)cn12	n	u	n	u
c1ccc(Cn2nnnc2CN2CCN(Cc3ccc4c(c3)OCO4)CC2)cc1	n	21µM	n	u
CSCC[C@H](NC(=O)[C@H](CC(C)C)NC(=O)[C@H](CO)NC(=O)[C@H](CCC(=O)O)NC(=O)[C@H](CC(C)C)NC(=O)[C@H](Cc1ccc(O)cc1)NC(=O)[C@H](CCCCN)NC(=O)[C@H](CCCCN)NC(=O)[C@H](C)NC(=O)[C@H](CO)NC(=O)[C@H](CC(C)C)NC(=O)[C@H](CCC(N)=O)NC(=O)CNC(=O)[C@H](CC(C)C)NC(=O)[C@H](CC(C)C)NC(=O)[C@H](CCCCN)NC(=O)[C@H](CO)NC(=O)[C@H](Cc1ccccc1)NC(=O)[C@H](CC(=O)O)NC(=O)[C@H](CO)NC(=O)[C@@H](NC(=O)[C@H](Cc1ccccc1)NC(=O)[C@@H](NC(=O)CNC(=O)[C@H](CC(=O)O)NC(=O)[C@H](C)NC(=O)[C@@H](N)Cc1cnc[nH]1)C(C)C)[C@@H](C)O)C(N)=O	n	x	x	x
COc1ccccc1CNC(=O)CSc1nc(C)cs1	n	u	n	n
CCOc1ccc(N2C(=O)C(c3ccccc3)=C(c3nc4ccccc4s3)C2NC(C)=O)cc1 (centres undefined)	n	u	n	16.4µM
Cc1ccn2cc(-c3cccc([N+](=O)[O-])c3)nc2c1	n	n	x	n
COCCCN(C(=O)c1ccco1)c1nc(-c2ccc(OC)cc2)cs1	n	16.4µM	n	20.6µM
COc1cc(NC(=O)CSc2nc(C)c(C(=O)Nc3ccccc3)c(-c3ccc(OC)c(OC)c3)c2C#N)c(OC)cc1Cl	n[12.3 µM]	n	n	n
CC(C)(C)NC(=O)CSc1nsc(SCC(=O)NC(C)(C)C)c1C#N	n	23µM	n	16µM
O=C(CS(=O)(=O)c1ccccc1)c1ccc2c(c1)OCCO2	n	15µM	n	18µM
O=C(CNc1cccc(Cl)c1)NNC(=S)NCc1ccccc1	n	u	n	23µM
C[N+](C)(C)CCN(Cc1ccc(Cl)cc1)c1ccccn1	n	18µM	25µM	16µM
Cc1cccc(NC(=O)COc2cccc3c2CCN(Cc2ccccc2)C3=O)c1C	n	u	n	u
COc1cc(SC)ccc1C(=O)N1CCc2ccccc21	x	21µM	n	u
CCN(CC)CCNc1c(C)cc(CO)c(Cl)c1C	x	n	n	n
CC(C)CC1NC(=S)N(C2CCCCC2)C1=O (centres undefined)	n	8.2µM	n	15µM
CCC(C)(C)n1nnnc1C(c1cc2cccc(C)c2[nH]c1=O)N1CCCC1 (centres undefined)	n	u	n	n
COc1ccc(S(=O)(=O)N2CCSC2c2ccc(N)cc2)cc1 (centres undefined)	n	n	n	n
CCn1cc(S(=O)(=O)c2ccc(C)cc2C)c(=O)c2cc(F)c(N3CCCCC3)cc21	n	u	u	23µM
O=C(/C=C/c1ccc2c(c1)OCO2)NCc1ccncc1	x	n	x	u
SMILES	TDP1 block	DT40 TDP1 CPT	ClpP mod	DT40 TDP1 no CPT
CCOc1ccc(CN(C)CC(=O)Nc2ccc([N+](=O)[O-])cc2Cl)cc1	n	u	n	18.4µM
Cc1ccc(NC(=O)c2cncc(Br)c2)nc1	n	n	n	n
CCOC(=O)c1ccc(NC(=O)CSc2nc(-c3ccc(F)cc3)cc(C(F)(F)F)c2C#N)cc1	n	u	n	u
COC(=O)c1ccc(NC(=O)N2CCN(Cc3cc(=O)n4nc(-c5ccc(C)cc5)sc4n3)CC2)cc1	n	n	n	n
COc1cc(/C=C2\C(=O)N(C)C(=S)N2C)ccc1O	n	n	n	n
O=C(Nc1ccc2c(c1)N(C1CCCC1)C(=O)c1ccccc1S2)c1cccc(F)c1	n	u	n	18µM
CCC(=Cc1ccc(CC)cn1)CC	n	n	x	n
Cc1ccccc1CN1[C@@H](CC2CCCCC2)COCCS1(=O)=O	x	u	n	13µM
COc1cc(NS(=O)(=O)c2ccc(NC(=O)c3ccccc3C(=O)O)cc2)nc(OC)n1	x	n	n	n
O=C(CCCn1c(=O)[nH]c2cc(Cl)ccc2c1=O)NCCCN1CCCC1	n	n	n	n
NS(=O)(=O)c1ccc(CCNC(=O)C2CCCN2C(=O)OCc2ccccc2)cc1 (centres undefined)	n	n	32µM	n
Cc1cccc(C(=O)NNc2ncnc3c2cnn3-c2ccc(C)c(Cl)c2)c1	n	n	n	n
O=C1CN(C(=O)c2ccccc2)C(c2ccccc2)c2cc(F)ccc2N1 (centres undefined)	x	n	n	n
CC1Cc2ccccc2N1C(=O)CN(C)CC(=O)Nc1ccc(OC(F)(F)F)cc1 (centres undefined)	n	14.6µM	n	u
O=C(CSc1nc2ccccc2nc1Cc1ccc(Cl)cc1)N1CCCCC1	n	u	n	16µM
CCOC(=O)NN=C1c2ccccc2-c2ccccc21	x	u	n	u
Cc1c(N2CCCC2)cc2c(c1NC(=O)c1ccccc1Cl)C(C)(C)CC2(C)C	n	u	n	15µM
CCCCCCN1CCN(C2CN(Cc3cn(Cc4cccc(Cl)c4)nn3)S(=O)(=O)C2)CC1 (centres undefined)	x	18µM	n	u
CC(C)C[C@@H](CNC(=O)OC(C)(C)C)NC(=O)c1nc[nH]c1C(=O)N[C@@H](CC(C)C)C(=O)CNC[C@H](CC(C)C)NC(=O)c1nc[nH]c1C(=O)N[C@@H](Cc1c[nH]c2ccccc12)C(=O)OC(C)(C)C	n	u	n	18.4µM
COC(=O)C1=C(C)N(Cc2ccc(OC)cc2)C(=O)/C1=C\c1ccco1	n	25.9µM	x	16.4µM
CC(=O)CCS(=O)(=O)c1ccc(NC(C)=O)cc1	n	13µM	n	18µM
Cc1cc(N(C)Cc2ccccc2)nc2cc(O)ccc12	x	n	u	u
Cc1c(P(=S)(c2ccccc2)c2ccccc2)c2ccccc2n1CCc1ccccc1	n	x	x	x
O=C1C(C=NCCN2CCOCC2)=C(O)c2ccccc21	n	n	28.2µM	n
CCS(=O)(=O)c1ccc(N=Nc2ccc(O)c3ncccc23)c(OC)c1	n	1.8µM	x	1.3µM
SMILES	TDP1 block	DT40 TDP1 CPT	ClpP mod	DT40 TDP1 no CPT
CC(CN1C(C)CCCC1C)OC(=O)c1ccc(Cl)cc1Cl (centres undefined)	n	n	x	n
CCN(c1ccccc1)S(=O)(=O)c1cccc(C(=O)OCc2nc3sc(C)c(C)c3c(=O)[nH]2)c1	n	n	n	n
CC(C)C(=O)Nc1cc2c3c(c1)CCN3C(=O)CC2	n	n	n	n
O=C(c1ccco1)N1CCCC(c2ccccc2)C1 (centres undefined)	n	n	n	n
COc1ccc(CC(=O)NNC(=O)c2ccco2)cc1	x	n	x	n
Cc1nc(-c2ccc(S(=O)(=O)NCc3cccnc3)s2)cs1	n	12µM	n	21µM
Cc1ccc2[nH]c(=O)c(CN(Cc3cccnc3)Cc3nnnn3CC3CCCO3)cc2c1 (centres undefined)	n	n	n	n
CC(C)(C)Nc1nc(SCC(=O)Nc2ccccc2)nc(N2CCOCC2)n1	n	u	n	23.1µM
O=C(O)/C=C/C(=O)Nc1ccccc1SC(F)(F)F	n	7.3µM	n	21µM
Cc1cc[n+](CC(=O)c2ccc3c(c2)OCCO3)cc1	n	n	x	n
